The text below walks through data of PubChem BioAssay.

Results filed as inconclusive are left out. Activity calls are given as the source filed them. Unless noted, how the calls were made is not given here.

Experiment [1] can be described thus: viability loss in pontine glioma line – cell-based, SU-DIPG-XIII, MIPE4.0, CellTiter-Glo, qHTS, dose response (AID 1347061; cut-off not given, nearly all actives have AC50 up to about 37 µM;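 further: cells exposed to compound for 48 hours before readout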). The following applies: CellTiter-Glo ATP luminescence.
A short description of experiment [2]: viability loss in pontine glioma line – cell-based, JHH-DIPG-1, MIPE4.0, CellTiter-Glo, qHTS, dose response (AID 1347062; cut-off not given, nearly all actives have AC50 up to about 27 µM). The note with it: JHH-DIPG-1 viability, CellTiter-Glo ATP luminescence. (In general: ATP-based viability assays read luminescence as a measure of living cells.)
Experiment [3] in a line: viability loss in pontine glioma line – cell-based, SU-DIPG-IV, MIPE4.0, CellTiter-Glo, qHTS, dose response (AID 1347063; cut-off not given, nearly all actives have AC50 up to about 30 µM;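 further: compound exposure lasted 48 hours before the viability readout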). The note with it: CellTiter-Glo ATP luminescence.
Experiment [4] is described as follows: viability loss in pontine glioma line – cell-based, SU-DIPG-XIII, MIPE5.0, CellTiter-Glo, qHTS, dose response (AID 1347064; cut-off not given, nearly all actives have AC50 up to about 23 µM). The note with it: CellTiter-Glo ATP luminescence.
Experiment [5] can be described thus: viability loss in pontine glioma line – cell-based, SU-DIPG-XXV, MIPE5.0, CellTiter-Glo, qHTS, dose response (AID 1347065; cut-off not given, nearly all actives have AC50 up to about 26 µM;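 further: cells exposed to compound for 48 hours before ATP readout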). The following applies: CellTiter-Glo ATP luminescence.
A short description of experiment [6]: JHH-DIPG-1 glioma cell viability, MIPE5.0 library, CellTiter-Glo luminescence, qHTS (AID 1347067; cut-off not given, nearly all actives have AC50 up to about 26 µM;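 further: cells exposed to compound for 48 hours before readout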). The following applies: JHH-DIPG-1 glioma viability, CellTiter-Glo ATP luminescence.
Experiment [7] is described as follows: growth inhibition of DIPG cells – cell-based, MIPE5.0 library, qHTS (AID 1347068; cut-off not given, nearly all actives have IC50 up to about 30 µM). The note with it: SU-DIPG-XXV viability. A general note: Quantitative high-throughput screening tests each substance at several concentrations.
Experiment [8] can be described thus: blockers of cellular phospholipid synthesis – cell-based, LOPAC library, screen 4, primary screen (AID 1347384). The following applies: animal cells, phospholipid biosynthesis inhibition screen; at 10 µM.
In experiment [9] the target is Mitogen-activated protein kinase 7 (Homo sapiens) (UniProt Q13164). Put plainly: Gal4-ERK5 driven luciferase induction – cell-based, HTS, primary screen (AID 1508626;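 active means luciferase signal above three times the same-plate solvent-only control wells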;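 further: luciferase driven by Gal4-ERK5 fusion binding five Gal4 sites before minimal TATA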). The note with it: HeLa Gal4-ERK5 transactivation, 18 h, at 5 µM, stronger effect = higher value.
Experiment [10] is described as follows: compounds altering circadian rhythm period length – cell-based, LOPAC library, luminescence reporter (AID 2774).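 Further: values are relative to mean of DMSO wells on each plate.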 The following applies: circadian reporter cells, at 7 µM, actives lie on both sides.
The subject of experiment [11] is Aerobactin synthetase IucA (Klebsiella pneumoniae). Put plainly: inhibition of K. pneumoniae IucA enzyme – biochemical, Tocris library, absorbance (AID 1345561).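 Further: 100% = enzyme without compound and 0% = no enzyme.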 The following applies: purified IucA enzyme assay, absorbance (OD) read-out; stronger effect = lower value;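 tested at 8 µM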.
Experiment [12] has as its target ATP-dependent translocase ABCB1 (Homo sapiens) (UniProt P08183). Put plainly: P-glycoprotein substrate transport blockade – cell-based (AID 377; in the data active means fluorescence slope change above about 50%). The following applies: MDR1-expressing cells, fluorescent substrate accumulation slope; stronger effect = higher value; concentration not given here.
A short description of experiment [13]: viability loss in pontine glioma line – cell-based, SU-DIPG-XVII, MIPE5.0, CellTiter-Glo, qHTS, dose response (AID 1347060; cut-off not given, nearly all actives have AC50 up to about 26 µM;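 on AC50: cells exposed to compound for 48 hours before viability readout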). The note with it: CellTiter-Glo ATP luminescence.
Experiment [14] can be described thus: growth inhibition of DIPG cells – cell-based, MIPE4.0 library, CellTiter-Glo luminescence, qHTS (AID 1347066; cut-off not given, nearly all actives have AC50 up to about 30 µM;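 further: cells exposed to compound for 48 hours before readout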). The note with it: SU-DIPG-VI viability, CellTiter-Glo ATP luminescence.
The nature of experiment [15]: growth inhibition, single agent or in combination, cell-based, chromothripsis tumors, cisplatin or BGB combos (AID 1671449; in the data active means inhibition above about 80%;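 further: cells exposed for 96 hours; 0% = vehicle DMSO and 100% = killing by high DMSO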). The following applies: LFS_MB_P medulloblastoma cells.
Experiment [16] is described as follows: growth inhibition, single agent and combos, cell-based, chromothripsis tumors, cisplatin or BGB combos (AID 1671450; in the data active means inhibition above about 80%;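 further: cells exposed to compound for four days; 0% = vehicle DMSO and 100% = cell killing by high DMSO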). The following applies: HDN33 neuroblastoma cells, stronger effect = higher value.
Experiment [17] in a line: growth inhibition, single agents and combos, ICB984, cell-based, cisplatin or BGB combos, synergistic combos for chromothripsis tumors (AID 1671451).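 Further: cells exposed for 96 hours before readout; 0% = vehicle DMSO and 100% = killing by high DMSO.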 The following applies: ICB984 medulloblastoma cells, drug combinations, stronger effect = higher value.
A short description of experiment [18]: growth inhibition, single agents and combos, HTB85, cell-based, BGB or cisplatin IC20 combos, synergistic combos for chromothripsis tumors (AID 1671453; in the data active means inhibition above about 80%;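 further: cells exposed for 96 hours before readout; 0% = vehicle DMSO and 100% = high DMSO killing control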). The note with it: HTB85 osteosarcoma cells, drug combinations, stronger effect = higher value.
The nature of experiment [19]: growth inhibition, MDA-MB-436, cell-based, BGB or cisplatin combos, synergistic combos for chromothripsis tumors (AID 1671458).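 Further: cells exposed for 96 hours; 0% = vehicle DMSO and 100% = killing by high DMSO.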 The note with it: MDA-MB-436 breast carcinoma growth inhibition, drug combinations, stronger effect = higher value.
Experiment [20] in a line: BT084 cell growth, single and combined drugs, ICGC_MB145, cisplatin and BGB IC40 combos (AID 1671461; in the data active means inhibition above about 80%;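 further: cells exposed to drugs for 96 hours; 0% = vehicle DMSO and 100% = high DMSO full killing control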). The note with it: BT084 medulloblastoma cells, drug combinations, stronger effect = higher value.

Chain of Mitogen-activated protein kinase 7 (Homo sapiens) (Q13164 whole entry, looked up, the tested form may be a part): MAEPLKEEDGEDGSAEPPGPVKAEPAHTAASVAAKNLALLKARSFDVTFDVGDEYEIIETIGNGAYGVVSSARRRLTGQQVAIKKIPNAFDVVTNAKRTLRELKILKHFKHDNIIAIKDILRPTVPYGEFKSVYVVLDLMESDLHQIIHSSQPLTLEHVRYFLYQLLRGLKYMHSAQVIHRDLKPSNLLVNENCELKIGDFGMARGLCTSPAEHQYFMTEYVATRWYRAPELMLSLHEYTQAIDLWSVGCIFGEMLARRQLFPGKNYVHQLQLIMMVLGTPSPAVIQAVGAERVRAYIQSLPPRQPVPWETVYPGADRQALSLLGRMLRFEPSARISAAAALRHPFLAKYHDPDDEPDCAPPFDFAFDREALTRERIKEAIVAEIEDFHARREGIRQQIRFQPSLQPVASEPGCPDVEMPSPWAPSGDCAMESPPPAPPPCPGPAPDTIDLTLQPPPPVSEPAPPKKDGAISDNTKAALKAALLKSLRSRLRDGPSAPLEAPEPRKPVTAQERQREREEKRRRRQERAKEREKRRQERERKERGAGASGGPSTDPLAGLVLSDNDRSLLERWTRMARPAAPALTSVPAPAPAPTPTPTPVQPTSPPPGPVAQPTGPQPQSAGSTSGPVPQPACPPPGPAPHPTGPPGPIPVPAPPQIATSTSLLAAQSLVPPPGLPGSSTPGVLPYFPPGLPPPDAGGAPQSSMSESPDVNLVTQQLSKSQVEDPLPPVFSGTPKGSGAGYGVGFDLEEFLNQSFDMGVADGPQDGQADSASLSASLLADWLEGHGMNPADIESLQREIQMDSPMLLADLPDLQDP
Chain of ATP-dependent translocase ABCB1 (Homo sapiens) (P08183 whole entry, looked up): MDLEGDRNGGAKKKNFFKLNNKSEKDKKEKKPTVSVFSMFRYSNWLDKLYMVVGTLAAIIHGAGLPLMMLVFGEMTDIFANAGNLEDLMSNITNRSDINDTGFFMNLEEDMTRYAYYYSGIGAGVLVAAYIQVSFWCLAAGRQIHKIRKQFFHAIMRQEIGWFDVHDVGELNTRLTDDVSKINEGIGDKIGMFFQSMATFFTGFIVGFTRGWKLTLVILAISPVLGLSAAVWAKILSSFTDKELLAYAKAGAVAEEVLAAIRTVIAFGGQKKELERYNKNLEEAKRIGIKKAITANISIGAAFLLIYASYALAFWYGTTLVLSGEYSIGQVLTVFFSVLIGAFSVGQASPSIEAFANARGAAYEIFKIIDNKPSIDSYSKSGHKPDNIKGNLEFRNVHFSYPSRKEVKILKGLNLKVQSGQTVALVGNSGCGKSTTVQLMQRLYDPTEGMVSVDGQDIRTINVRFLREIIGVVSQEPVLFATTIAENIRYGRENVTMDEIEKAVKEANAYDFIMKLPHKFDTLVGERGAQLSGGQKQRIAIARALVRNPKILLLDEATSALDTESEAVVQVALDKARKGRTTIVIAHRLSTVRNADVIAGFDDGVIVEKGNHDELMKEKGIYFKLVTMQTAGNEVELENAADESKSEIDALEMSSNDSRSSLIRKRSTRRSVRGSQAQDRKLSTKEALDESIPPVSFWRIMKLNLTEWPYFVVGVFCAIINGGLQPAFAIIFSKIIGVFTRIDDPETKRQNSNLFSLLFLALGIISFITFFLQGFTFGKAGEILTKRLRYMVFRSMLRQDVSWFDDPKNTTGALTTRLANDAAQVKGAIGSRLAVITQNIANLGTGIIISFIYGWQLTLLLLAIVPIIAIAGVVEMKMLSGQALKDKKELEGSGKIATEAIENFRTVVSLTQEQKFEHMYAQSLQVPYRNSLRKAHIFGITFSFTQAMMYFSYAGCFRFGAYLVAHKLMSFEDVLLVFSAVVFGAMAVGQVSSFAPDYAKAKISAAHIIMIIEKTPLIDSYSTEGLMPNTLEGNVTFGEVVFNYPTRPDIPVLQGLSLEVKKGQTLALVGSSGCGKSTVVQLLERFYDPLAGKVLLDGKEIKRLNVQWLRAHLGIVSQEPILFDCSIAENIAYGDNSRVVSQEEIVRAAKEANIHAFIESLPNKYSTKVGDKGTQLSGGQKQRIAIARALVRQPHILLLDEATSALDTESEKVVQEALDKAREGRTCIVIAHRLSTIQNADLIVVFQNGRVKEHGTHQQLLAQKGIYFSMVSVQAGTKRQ

For `Cc1cccc(C)c1NC(=O)CN1CCCC1=O`, the result in [1], in [2], in experiment [3], in experiment [4], in experiment [5] and in experiment [6] was inactive. In addition, the call in [7] and in experiment [8] was inactive.

Take `COP(=O)(OC)OC=C(Cl)Cl`: in [9], the luciferase signal was 84 AU (inactive).

For orientation: remaining activity means the signal under treatment as a percentage of the control signal. `O=C1NCN(c2ccccc2)C12CCN(CC1COc3ccccc3O1)CC2` (stereo not drawn): in experiment [10], the period change is 0.005 h (inactive). Besides, the remaining activity in [11] is 104% (inactive).

For `C[N+]1(C)[C@@H]2CC[C@H]1CC(OC(=O)C(CO)c1ccccc1)C2` (stereo partly drawn), in [9], the luciferase signal is 60 AU (inactive).

As for `Cc1ccc(S(=O)(=O)N[C@@H](CCCCN)C(=O)CCl)cc1`, in experiment [10], the period change is 0 h (inactive). Further, the outcome in [8] was inactive.

On to `CCCCC/C=C\C/C=C\C/C=C\C/C=C\CCCC(=O)NCC(=O)O`, for which, in [10], the period change was 0.15 h (inactive).

`FC(F)(F)c1cccc(C2=CCN(CCc3ccc4ccccc4c3)CC2)c1`: the remaining activity in experiment [11] is 94.1% (inactive).

On to `CCOC(=O)CC(SP(=S)(OC)OC)C(=O)OCC` (stereo not drawn), for which the luciferase signal in [9] is 52 AU (inactive).

Regarding `CCCN1CCC[C@@H]2Cc3nc(N)ncc3C[C@H]21`, the period change in [10] is -0.24 h (inactive). The outcome in [8] was inactive.

Take `Cc1nnc2n1-c1sc(CCC(=O)N3CCOCC3)cc1C(c1ccccc1Cl)=NC2`: in experiment [11], the remaining activity is 108% (inactive).

Turning to `NCC1(CC(=O)O)CCCCC1`, in [12], the fluorescence slope change was 23.2% (inactive). Further, the period change in experiment [10] is -0.07 h (inactive). Further, the outcome in experiment [13], in [1], in [2], in experiment [3], in experiment [4] and in experiment [5] was inactive. The call in experiment [14], in [7] and in experiment [8] was inactive. Also, in experiment [9], the luciferase signal was 76 AU (inactive).

Regarding `N#CC(C#N)=Cc1ccc(O)c(O)c1`, the period change in [10] is -0.18 h (inactive). Moreover, the remaining activity in [11] was 122% (inactive). Moreover, the call in [8] was inactive.

For the compound `O=C(O)c1ccc2[nH]cc(CCCCN3CC=C(c4ccccc4)CC3)c2c1`, the remaining activity in experiment [11] was 115% (inactive).

As to `Clc1cccc(SC2CCNCC2)n1`, the remaining activity in experiment [11] is 108% (inactive).

As for `c1ccc(C2CC2)c(OCC2=NCCN2)c1`, the period change in [10] is -0.34 h (inactive). Moreover, in experiment [11], the remaining activity is 102% (inactive). Further, the compound was classed as inactive in experiment [8].

Turning to `C[C@]12CC[C@H](O)CC1=CC[C@@H]1[C@@H]2CC[C@]2(C)C(=O)CC[C@@H]12`, in experiment [10], the period change is -0.175 h (inactive). The compound was classed as inactive in experiment [13], in [1], in [2], in experiment [3], in [4] and in [5]. Moreover, the outcome in [14], in [6] and in experiment [7] was inactive. For the same compound, in experiment [9], the luciferase signal is 48 AU (inactive).

As a reminder, the AC50 is the concentration giving half of the maximal activity seen. By inhibition is commonly meant the drop in the measured response relative to a control, in per cent. Take `Cn1c(CCCC(=O)O)nc2cc(N(CCCl)CCCl)ccc21`: the AC50 in [13] is 20.9 µM (active). The compound was classed as inactive in [4], in experiment [5], in experiment [14], in experiment [7] and in [8]. The inhibition is -19.5% (inactive) in [15] (at 0.5 µM, stronger effect = higher value); -18.2% in experiment [15] (measured here: combination with BGB IC20, at 0.005 µM); -30.6% in experiment [15] (measured here: combination with BGB IC40, at 0.005 µM); -11.9% in experiment [15] (measured here: combination with BGB IC40, at 0.05 µM); -29.9% in experiment [15] (measured here: combination with cisplatin, at 0.5 µM, stronger effect = higher value); -14.2% in experiment [15] (measured here: combination with cisplatin, at 5 µM, stronger effect = higher value). Besides, the inhibition in experiment [16] (BGB combo, at 5 µM) was -27.8%; in experiment [16] (at 0.5 µM), -43.6% (inactive); in experiment [16] (cisplatin combo, at 5 µM), -18.8%; in [16] (measured here: with BGB IC20 combination, at 0.5 µM) it was -46.1%; in experiment [16] (measured here: with cisplatin IC20 combination, at 0.5 µM), -39.8%; in experiment [16] (single agent, at 5 µM), -57.4%. For the same compound, the inhibition in experiment [17] (BGB IC20 combo, at 0.005 µM) was 6.09%; in experiment [17] (BGB IC40 combo, at 0.005 µM), -55.7%; in experiment [17] (BGB IC40 combo, at 0.05 µM) it was -19.6%; in experiment [17] (at 0.5 µM) it was -15.5% (inactive); in [17] (cisplatin combo, at 0.05 µM), -19.6%; in experiment [17] (cisplatin combo, at 0.5 µM), -24.4%. Moreover, the inhibition in experiment [17] (cisplatin combo, at 5 µM) is -46.7%; in [17] (measured here: 5 uM single agent, at 5 µM), -9.28%; in experiment [18] (at 0.5 µM) it was -34.4% (inactive); in experiment [18] (measured here: with BGB IC20, at 0.5 µM), -54.6%; in [18] (measured here: with BGB IC20, at 5 µM), -12.9%; in [18] (measured here: with cisplatin IC20, at 0.5 µM) it was -48.5%. Also, the inhibition in experiment [18] (measured here: with cisplatin IC20, at 5 µM) is -38%; in [18] (single agent, at 5 µM), -20%; in experiment [19] (at 0.5 µM) it was -25.9% (inactive); in experiment [19] (measured here: BGB combination, at 0.5 µM), -33%; in experiment [19] (measured here: BGB combination, at 5 µM), -23.4%; in experiment [19] (measured here: cisplatin combination, at 0.5 µM), -31%. Besides, the inhibition in experiment [19] (measured here: cisplatin combination, at 5 µM) is -8.45%; in experiment [20] (at 0.5 µM) it was -12.4% (inactive); in experiment [20] (cisplatin combination, at 0.5 µM), -15.3%; in experiment [20] (cisplatin combination, at 5 µM), -29.8%; in [20] (measured here: BGB IC40 combination 0.05 uM, at 0.05 µM), -6.48%; in experiment [20] (single agent, at 5 µM), -11.8%.
